Assay results published in PubChem BioAssay (NCATS).
Inconclusive results are not listed. The source made the active and inactive calls. Calls come from the whole dose curve; as a rule, active = well fitted inhibition curve with a large enough effect; inconclusive = small, poorly fitted or top-dose-only effect; inactive = flat fitted curve, though single readings scatter.

molecular target: Glutathione peroxidase 1 (Homo sapiens) (UniProt P07203); test: Primary qHTS Assay for Inhibitors of Recombinant Selenoprotein Glutathione Peroxidase 1 (GPX1) (AID 1845191); conditions: recombinant GPX1, GR-coupled NADPH fluorescence, 15 min; series mostly up to 48.8 µM; activity, negative = inhibition: at the top concentration; note: nearly all actives have a fitted effect of over 65% in size
Sequence (P07203 whole entry, looked up): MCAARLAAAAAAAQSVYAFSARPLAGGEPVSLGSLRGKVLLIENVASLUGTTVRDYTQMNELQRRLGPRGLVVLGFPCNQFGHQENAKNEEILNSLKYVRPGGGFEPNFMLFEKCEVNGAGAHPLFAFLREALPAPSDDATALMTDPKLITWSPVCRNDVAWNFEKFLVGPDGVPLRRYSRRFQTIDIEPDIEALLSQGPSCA
Text: Assay Provider: Elias S.J. Arner MD PhD.
Department of Medical Biochemistry and Biophysics
Karolinska Institutet, Solna, Stockholm, Sweden
Selenoprotein glutathione peroxidases (GPX), like the ubiquitously expressed GPX1 and the ferroptosis modulator GPX4, enact their antioxidant activities by reducing hydroperoxides using glutathione. […] GPX1 and GPX4 inhibitors have thus shown promise as anti-cancer agents. Existing inhibitors are often promiscuous, or modulate GPX activity only indirectly, so novel direct inhibitors identified through screening against GPX1 and GPX4 could be valuable. Here, we developed optimized glutathione reductase (GR)-coupled GPX assays for the biochemical high-throughput screen (HTS) of almost 12,000 compounds with known mechanisms of action. Initial hits were triaged using a GR counter-screen, assessed for isoform specificity using a separate GPX2 assay, and were assessed for general selenocysteine-targeting activity using a thioredoxin reductase (TXNRD1) assay. With this suite of assays, we identified novel GPX1/GPX2- and GPX4-specific inhibitors and can here present a validated pipeline for future discovery research for selenoprotein-targeting agents.
SEQUENCE No. (e.g., 1, 2, 3, etc.); […] (e.g., Cells, Incubation, Reagent, etc.); VALUE; DESCRIPTION.
1; Reagent 1; 3 uL; GPx1 enzyme or no enzyme control in 1536-well, black, solid Greiner assay plate.
2; Compound; 25 nL; Kalypsis pin tool (Wako USA) equipped with a 1536-well pin head.
3; Incubation; 30 min; room temperature.
4; Reagent 2; 1 uL; 10 nM GPX1, 1 mM GSH, 0.5 mM CHP, 0.5 mM NADPH, 100 nM GR, 0.01% BSA substrate
5; Detection; Fluorescence; ViewLux microplate reader, excitation 340 nm and emission 450 nm.
6; Incubation; 15 min; room temperature.
7; Detection; Fluorescence; ViewLux microplate reader, excitation 340 nm and emission 450 nm.
NOTES (numbers refer to Sequence numbers above)
1. 3 uL of 16.66 nM GPX1 and 0.016% BSA in assay buffer (50 mM Tris-HCl, 2 mM EDTA (pH 7.5), 150 mM NaCl) was added to columns 3-48 of 1536-well assay plates using a BioRAPTR Flying Reagent Dispenser (Let's Go Robotics (LGR), Carlsbad, CA). A no-enzyme control (0.01% BSA in TES assay buffer) was added to columns 1-2.
2. 25 nL of test compounds and DMSO controls were added to each well with a pin tool (Kalypsys).
3. The assay plates were incubated for 30 minutes at room temperature.
4. 1 uL of master mix (500 nM glutathione reductase (GR), 5 mM reduced glutathione (GSH), 2.5 mM NADPH in assay buffer) was added. 1 uL of cumene hydroperoxide (CHP) ([2.5 mM] in 50% EtOH) was then added within 5 minutes to initiate the reaction. Final concentrations were: 10 nM GPX1, 1 mM GSH, 0.5 mM CHP, 0.5 mM NADPH, 100 nM GR, 0.01% BSA.
5. Initial fluorescence readout (t=0) at 340/450 nm was measured using a ViewLux multimodal detector (PerkinElmer, Waltham, MA).
7. Endpoint fluorescence readout (t=15) at 340/450 nm was measured 15 min after room temperature incubation.
Potency is the fitted concentration of half-maximal effect.

| Structure (SMILES) | Potency | activity, negative = inhibition | outcome |
| --- | --- | --- | --- |
| Cn1nccc1Nc1nccc(-c2ccn([C@H](CO)c3ccc(Cl)c(F)c3)c(=O)c2)n1 | inactive | – | – |
| COc1ccc(C(=O)N(CCC(C)C)Cc2nc(C)c(C)n2Cc2ccccc2C)c(OC)c1 | – | -25.9% (inactive) | – |
| CC(C)n1nc(-c2ccc(NC(=O)Nc3cccc(C(F)(F)F)c3)cc2)c2c(N)ncnc21 | – | – | inactive |
| COc1cc(/C=C(\C#N)C(N)=O)cc(CSc2nc3ccccc3s2)c1O | – | -3.58% (inactive) | – |
| N[C@H](Cc1cnc[nH]1)C(=O)O | – | 3.04% (inactive) | – |
| COc1cc(N2CCOCC2)ccc1Nc1ncc(F)c(Nc2ccccc2NS(C)(=O)=O)n1 | – | – | inactive |
| CSc1nc(N)cc(Oc2ccc(-c3nc(Nc4cccc(C(F)(F)F)c4)n[nH]3)cc2)n1 | – | – | inactive |
| NC(Cc1cc(I)c(Oc2cc(I)c(O)c(I)c2)c(I)c1)C(=O)O (stereo not given) | – | – | inactive [at 27.7 µM] |
| CC1(C)CC[C@]2(C(=O)O)CC[C@]3(C)C(=CC[C@@H]4[C@@]5(C)C[C@@H](O)[C@H](O)C(C)(C)[C@@H]5CC[C@]43C)[C@@H]2C1 | inactive | – | – |
| O=C(Nc1ccc(S(=O)(=O)Nc2nccs2)cc1)c1cc(-c2ccccc2)nc2ccccc12 | – | -29.3% (inactive) | – |
| CC1OC2O[C@H]3[C@@H](OCC(O)[C@H]3O)OC(=O)C34CCC(C)(C)CC3C3=CCC5C6(C)CC(O)C(OC7OC(CO)C(O)C(O)C7O[C@@H]7OC[C@H](OC(=O)CC(C)(O)CC(=O)OC1C(OC1OCC(O)C(O)C1O)C2O)[C@@H](O)[C@H]7O)C(C)(CO)C6CCC5(C)C3(C)CC4 (stereo not given in full) | – | -11.5% [at 27.7 µM] (inactive) | – |
| CC1=CC(=O)[C@@]2(C(C)C)C[C@@H]12 | – | -16.9% (inactive) | – |
| O=C1NC(=NCc2cccs2)S/C1=C/c1ccc2ncccc2c1 | – | 0.631% (inactive) | – |
| OC(CNCCc1c[nH]c2ccccc12)Cn1c2ccccc2c2ccccc21 (stereo not given) | – | – | inactive |
| CC1OC2OC3C(OCC(O)C3O)OC(=O)C34CCC(C)(C)CC3C3=CCC5C6(C)CC(O)C(OC7OC(CO)C(O)C(O)C7OC7OCC(OC(=O)CC(C)(O)CC(=O)OC1C(OC1OCC(O)C(O)C1O)C2O)C(O)C7O)C(C)(CO)C6CCC5(C)C3(C)CC4O (stereo not given) | – | -3.16% [at 27.7 µM] (inactive) | – |
| O=C1CCCC2=C1C(c1ccccc1Br)N=C(Nc1nc3ccccc3o1)N2 (stereo not given) | – | – | inactive |
| C=CC(C)(C)c1[nH]c2ccccc2c1C1=C(O)C(=O)C(c2c[nH]c3c(CC=C(C)C)cccc23)=C(O)C1=O | – | 2.11% (inactive) | – |
| Oc1cccc(-c2nc(N3CCOCC3)c3sccc3n2)c1 | – | -4.1% (inactive) | – |
| CCCCn1c(-c2ccccc2)nc(-c2ccccc2)c1CN(Cc1ccc2c(c1)OCO2)Cc1ccc2c(c1)OCO2 | – | – | inactive |
| Cc1[nH]c(/C=C2\C(=O)Nc3ccc(F)cc32)c(C)c1C(=O)NC[C@H](O)CN1CCOCC1 | inactive | – | – |

| Structure (SMILES) | Potency | activity, negative = inhibition | outcome |
| --- | --- | --- | --- |
| C/C(=C1/C(=O)Nc2ccc(NC(N)=O)cc21)c1ccc[nH]1 | – | 3.78% (inactive) | – |
| C=C1C(=O)O[C@@H]2[C@H]1[C@H](O)C[C@]1(C)[C@@H](O)CC=C(C)[C@@H]21 | – | – | inactive |
| COc1ccc(NS(=O)(=O)c2sc3ccc(Cl)cc3c2C)cc1N1CCNCC1 | – | – | inactive |
| C[C@H]1COCCN1c1cc(C2(S(=O)(=O)C3CC3)CC2)nc(-c2ccc(NC(=S)NCCO)cc2)n1 | – | – | inactive |
| COC(=O)/C=C/C(=O)N(O)CCCCNCc1ccc(COC(=O)Nc2cccc3ccccc23)cc1 | – | -1.3% (inactive) | – |
| Oc1cc(CNC(=S)/C=C/c2cc(O)c(O)c(Br)c2)cc(O)c1O | 8.06 µM (active) | – | – |
| Cc1cc(-c2nc(C(=O)Nc3cn(C4CCOCC4)nc3C(N)=O)co2)ccn1 | – | 4.39% (inactive) | – |
| CN(CCCNC(=O)c1ccc2nc3c(c(Cl)c2c1)CCCC3)Cc1ccccc1 | – | – | inactive |
| CN1C/C=C/CCOc2cccc(c2)-c2ccnc(n2)Nc2cccc(c2)C1 | – | – | inactive |
| C[N+]1(C)[C@@H]2CC[C@H]1CC(OC(=O)C(O)c1ccccc1)C2 (stereo not given in full) | – | -8.29% (inactive) | – |
| Cc1nc(CNc2ncnc3ccc(-c4ccc5c(c4)OCO5)cc23)cs1 | – | – | inactive |
| CC1(C)CC23[C@@H]4CC(=O)[C@@H]2COC(=O)[C@@H]3CC[C@H]41 | – | -0.513% (inactive) | – |
| O=S(=O)(c1cccc2ccccc12)n1ccc2ccc(N3CCN4CCCC4C3)cc21 (stereo not given) | – | -24.9% (inactive) | – |
| C[C@@H](c1nc(-c2ccc(C#N)cc2)cs1)[C@](O)(Cn1cncn1)c1cc(F)ccc1F | inactive | – | – |
| N#C/C(=C\c1ccc(O)c(O)c1)C(=O)Nc1ccccc1 | – | -18% (inactive) | – |
| O=C1NCCCc2c1oc1ccc(O)cc21 | – | 3.07% (inactive) | – |
| C=C(C)C(=O)O[C@H]1[C@H]2C(=C)C(=O)O[C@@H]2C[C@@H](C)/C=C\C(=O)[C@](C)(O)[C@@H]1OC(C)=O | – | – | inactive [at 27.7 µM] |
| O=S(=O)(/N=C/c1c(O)ccc2ccccc12)c1cccs1 | – | – | inactive |
| c1ccc(-c2n[nH]c3c2oc2ccccc23)cc1 | – | – | inactive |
| CCC(=O)Nc1cccc(Oc2nc(Nc3ccc(N4CCN(C)CC4)cc3OC)ncc2Cl)c1 | inactive | – | – |
